# Compound activity: PubChem BioAssay, National Center for Advancing Translational Sciences (NCATS)
# Hits are enriched below; roughly 19% of the tested compounds scored in any of these assays.
# HepG2 viability: counter-screen for TGF-b inhibitors: cytotoxicity in HepG2 cells; HepG2 CAGA-GFP viability, ATP luminescence, 18 h; Potency, µM (titrated, usually from 46.1 µM), for inactives: at the top dose activity change, negative = cytotoxicity, hits mostly cytotoxic; 410,000 tested, 0.76% active; AID 588856; also: potency is read from the fitted curve at half-maximal effect
#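 HepG2 CAGA-GFP cells (1000/well, DMEM with 1% FBS) received compound, then TGF-beta at 500 pg/mL final, and were incubated 18 hours at 37 degrees C. Viability was read by CellTiter-Glo luminescence. Media-only wells were set as complete cell-killing and DMSO as no toxicity.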
# TDP1 cell noCPT: qHTS for Inhibitors of human tyrosyl-DNA phosphodiesterase 1 (TDP1): qHTS in cells in absence of CPT | DT40 Tdp1-/- hTDP1 cells, no CPT, ATP luminescence, 48 h | Potency, µM (titrated, usually from 46.2 µM), for the others: at the highest dose activity change, negative = growth inhibition, most hits filed as inhibitors | 420,000 tested, 15% active; also: potency is read from the fitted curve at half-maximal effect; % is scaled to controls: 0 for no effect and ±100 for the full control effect; nearly all actives have a fitted effect of over 55% in size
#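 DT40 Tdp1-/-;hTDP1 cells, no CPT (DMSO vehicle only), 400 cells/well; compounds pin-transferred; ≥48 hr, 37 °C; CellTiter-Glo 30 min RT dark, luminescence read.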
# TDP1 cell CPT: DT40-hTDP1 cell growth loss with CPT. Potency, µM (doses to about 46.2 µM), without a hit: at the highest dose activity change, negative = growth inhibition, most hits filed as inhibitors. chicken DT40 Tdp1-/-;hTDP1 cells + 20 nM CPT, ATP luminescence, 48 h. 420,000 tested, 12% active; also: potency is read from the fitted curve at half-maximal effect; % is scaled to controls: 0 for no effect and ±100 for the full control effect; nearly all actives have a fitted effect of over 55% in size
#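 Chicken DT40 Tdp1-/- cells complemented with human TDP1, 400 cells/well, exposed to compounds plus 20 nM camptothecin for at least 48 h at 37 C; viability read as ATP content by CellTiter-Glo luminescence.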
# TGFb SMAD3 inh: inhibitors of TGF-b signaling. HepG2 CAGA-GFP TGF-b/SMAD3 reporter, GFP fluorescence, 18 h; TGF-beta stimulated, 500 pg/mL final. Potency, µM (titrated, usually from 46.1 µM), inactives show at the highest dose activity, negative = inhibition, usual class: inhibitors. 410,000 tested, 1.2% active. AID 588855; also: potency is read from the fitted curve at half-maximal effect; % is scaled to controls: 0 for no effect and ±100 for the full control effect; nearly all actives have a fitted effect of over 65% in size
#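 HEPG2 CAGA-GFP cells (1000/well, DMEM with 1% FBS) were pre-incubated 2 h at 37 degrees C, given compound by pin tool, then stimulated with TGF-beta at 500 pg/mL final for 18 h before per-cell GFP fluorescence imaging.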
# TDP1 inh: inhibitors of human tyrosyl-DNA phosphodiesterase TDP1; Potency, µM (titrated, usually from 130 µM), for inactives: at the top dose activity change, negative = inhibition, most hits filed as inhibitors; 350,000 tested, 0.28% active; AID 485290; Q9NUW8; recombinant TDP1, AlphaScreen DNA substrate cleavage; also: potency is read from the fitted curve at half-maximal effect; % is scaled to controls: 0 for no effect and ±100 for the full control effect; nearly all actives have a fitted effect of over 40% in size
# Target sequence (Q9NUW8 whole entry, looked up): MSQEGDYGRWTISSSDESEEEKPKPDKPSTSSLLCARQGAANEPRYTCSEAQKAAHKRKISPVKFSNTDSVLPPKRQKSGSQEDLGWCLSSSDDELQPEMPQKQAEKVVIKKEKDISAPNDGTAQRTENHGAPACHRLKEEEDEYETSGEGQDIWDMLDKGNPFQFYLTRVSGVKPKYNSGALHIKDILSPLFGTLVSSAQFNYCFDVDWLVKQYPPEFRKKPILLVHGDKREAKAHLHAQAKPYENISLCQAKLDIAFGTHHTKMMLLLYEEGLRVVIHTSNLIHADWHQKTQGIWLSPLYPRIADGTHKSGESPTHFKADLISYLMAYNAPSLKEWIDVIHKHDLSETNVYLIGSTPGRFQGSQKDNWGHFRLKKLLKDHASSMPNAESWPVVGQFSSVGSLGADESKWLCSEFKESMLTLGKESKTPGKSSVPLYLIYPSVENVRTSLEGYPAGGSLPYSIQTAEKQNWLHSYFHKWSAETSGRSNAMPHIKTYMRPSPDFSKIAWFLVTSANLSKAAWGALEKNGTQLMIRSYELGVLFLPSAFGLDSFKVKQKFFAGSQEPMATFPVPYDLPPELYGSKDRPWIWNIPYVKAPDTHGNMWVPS
#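 Compounds were preincubated with Tdp1 (1 nM final) for 15 min at room temperature before substrate (15 nM final) started a 5 min reaction; beads (10 ug/ml final) were then added for 10 min before AlphaScreen detection.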
# IL1B secr inh: inflammasome signaling inhibition, IL-1 beta readout. THP-1 LPS/ATP IL-1B secretion, AlphaLISA, 16 h; hits give low values. AID 743279. activity change, % at 57.5 µM. 360,000 tested, 4.7% active; in the data active = activity change below about -50%; inconclusive = mostly about -30% to -49%; also: % is scaled to controls: 0 for no effect and ±100 for the full control effect
#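 Secreted IL-1B measured by AlphaLISA bead assay after 16 h compound exposure of THP-1 cells; compounds (final up to 57.5 uM) added 1 h before LPS (250 ng/mL) and ATP (1.25 mM) stimulation; lower signal means less secretion.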
# The depositor's hits bear a star; ? = inconclusive; nt = not tested or not shown; [ ] = dose if it differs, or a comment. Unless noted, calls follow the shape of the dose curve; as a rule, active = well fitted curve in the direction sought with a large enough effect; inconclusive = small, poorly fitted or top-dose-only effect, or another doubt; inactive = no such curve, though single readings can be large; an effect the other way counts as inactive or inconclusive.
SMILES,HepG2 viability,TDP1 cell noCPT,TDP1 cell CPT,TGFb SMAD3 inh,TDP1 inh,IL1B secr inh
CC(C)Cn1cc(NC(=O)NCc2cccc(Cl)c2)c2ccccc2c1=O,-81%,?,26µM*,-3%,0%,nt
CCCNC(=O)Cn1c(=O)/c(=C\c2ccc(-c3cccc([N+](=O)[O-])c3)o2)s/c1=C\C(=O)C(C)(C)C,27%,23µM*,23µM*,-5%,8%,9
CC(C)c1cccc(-c2csc(C(C)(O)c3ccc(F)c(F)c3)n2)c1 (centres undefined),20µM*,?,?,?,nt,?
CCCOc1ccc(Cn2c(=O)oc3ccc(C)cc32)cc1,4%,-23%,-2%,2%,1%,12
CCNC(=S)N/N=C(\C)c1cc2ccccc2o1,-20%,?,?,?,7%,-52*
C=C(C)C(=O)NNc1ccccc1,6%,7.3µM*,5.2µM*,4%,6%,4
C[C@@H]1NC(=O)[C@@H](N)CNC(=O)[C@H](C2CCNC(N)=N2)NC(=O)/C(=C/NC(N)=O)NC(=O)[C@H](CNC(=O)C[C@@H](N)CCCN)NC1=O (some centres undefined),nt,-13%[21.1 µM],-2%[21.1 µM],nt,nt,nt
COc1cc(C2CC(c3cccnc3)=NN2c2ccc(F)cc2)cc(OC)c1OC (centres undefined),11%,?,?,4%,nt,26
O=C(NCC1CCCN(C(=O)Cc2ccccc2Cl)C1)c1ccc(F)cc1 (centres undefined),-53%,15%,-20%,-5%,-1%,14
Cc1sc(NC(=O)c2ccco2)c(CN2CCN(Cc3ccccc3)CC2)c1C,-9%,12µM*,12µM*,11%,11%,-80*
CCC(C)[C@H]1CNCCN1CCC12CC3CC(CC(C3)C1)C2 (some centres undefined),-40%,12µM*,26µM*,-12%,-1%,-62*
C/C(Cl)=C\Cn1c(NCCc2ccccc2)nc2c1c(=O)n(C)c(=O)n2C,-21%,0.82µM*,0.65µM*,-13%,5%,-52*
Cc1cn([C@H]2C[C@H](N=[N+]=[N-])[C@H](CO)O2)c(=O)[nH]c1=O,nt,nt,nt,nt,2%,nt
Cc1ccc(C(=O)C(OC(=O)CNC(=O)COc2ccccc2C)c2ccccc2)cc1 (centres undefined),3%,-12%,0%,5%,2%,nt
CCOc1ccc(NC(=O)c2oc3ccccc3c2NC(=O)C(C)(C)C)cc1,-4%,18µM*,?,-33%,-1%,nt
COC(Cc1ccccc1N1CCCC1=O)OC,11%,-4%,0%,2%,nt,1
CC1C(=O)C(C)C(c2cc(Br)ccc2O)NC1c1cc(Br)ccc1O (centres undefined),-97%,?,-26%,16µM*,nt,-97*
COCCNC(=O)C1(C)Cc2c(-c3ccc(N(C)C)cc3)ccnc2O1 (centres undefined),-28%,4.6µM*,5.2µM*,0%,nt,9
Cc1ccccc1N1CCN(C2CCCN(C(=O)c3csc(C(C)C)n3)C2)CC1 (centres undefined),-24%,?,?,?,4%[56.1 µM],-8
CC(=O)Nc1cc(-c2cccc(NS(C)(=O)=O)c2)cn2c(-c3ccc(F)c(Cl)c3)cnc12,-26%,23µM*,?,?,nt,nt
COc1ccc(-n2cc(C(=O)O)c3ccccc3c2=O)cc1,2%,-9%,-6%,8%,1%,8
CCN1CCN(C(=O)/C=C/c2ccc(C(C)C)cc2)CC1,-2%,-26%,-2%,11%,nt,-3
COc1cccc(CN(C)CC(=O)Nc2sc3c(c2C#N)CCC3)c1OC,0%,9%,-19%,-3%,7%,-3
Cc1ccc(NC2=C/C(=N\S(=O)(=O)c3cccs3)c3ccccc3C2=O)c(C)c1,4.5µM*,2.6µM*,2.6µM*,2.5µM*,11%,-97*
Cc1cccc(OCC(=O)Nc2ccc3nc(Nc4cccc(Cl)c4)cc(C)c3c2)c1,-49%,?,?,?,2%,nt
CC(=O)Nc1cc(-c2ccc(N3CCN(C)CC3)cc2)cn2c(-c3ccccc3)cnc12,-28%,16µM*,21µM*,-11%,nt,nt
CC(C)CC(=O)NC(=S)Nc1nc(-c2cccc3ccccc23)cs1,-13%,21µM*,-17%,?,4%,23
COc1ccc(OC)c(NC(=O)CCCc2nnc3n(C(C)C)c(=O)c4sccc4n23)c1,-2%,?,-17%,-1%,3%,nt
Cc1ccc(Cn2nnc3c(=O)[nH]c(C4CCN(S(=O)(=O)c5ccc(C)cc5)CC4)nc32)cc1,-1%,?,-6%,?,6%,?
